Measurements as given in PubChem BioAssay.
Activity calls are given as the source filed them.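 The calls were made as follows, unless noted: active = inhibition at or above 50% at 10 µM; inactive = inhibition below 50%.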

Key:
[1] = inhibitors of TNFa-induced NFkB p65 translocation, primary screen, imaging, HUVEC, MLSMR starter and 10KST1 sets (AID 438;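 active = inhibition above 20% together with a positive visual image hit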;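 also: compound added about 3h40 before a 20 min TNFalpha stimulation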;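 as to inhibition: signal is the nuclear over cytoplasmic p65 intensity ratio per well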); details: HUVEC TNFa-induced p65 nuclear translocation; cell count: measured here: nuclei count (cytotoxicity indicator), at 2.08 µM; inhibition: at 2 µM, stronger effect = higher value, 0% TNFa-plus-vehicle, 100% no-TNFa wells
[2] = inhibitors of mutant huntingtin aggregation, primary screen, imaging, exon1htt(103Q)mCFP cells, high-content imaging (AID 483;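 active = visual image review flags a hit and inhibition of aggregation exceeds 20%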;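 also: compound exposure lasted 3 days before fixation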;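 as to nuclei count: percent of the per-plate median nuclei count of sample wells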); details: exon1htt(103Q)mCFP cell line, aggregate imaging, at 2 µM; inhibition of aggregation: stronger effect = higher value; nuclei count: measured here: cell count, toxicity
[3] = inhibitors of E-selectin induction by TNFa, primary screen, imaging, HUVEC, immunofluorescence, MLSMR starter and 10KST1 sets (AID 487;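 active = visually confirmed hit in the image check and inhibition above 20%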;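 as to inhibition: signal is fraction of cell area covered by stained E-selectin grains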;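 as to nuclei count: 100% = median nuclei count of all wells on the same plate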); details: HUVEC TNFalpha-induced E-selectin immunofluorescence imaging, at 2 µM; inhibition: stronger effect = higher value; nuclei count: measured here: cell number, toxicity
[4] = target: Voltage-gated potassium channel subunit beta-2 (Rattus norvegicus) (UniProt P62483); experiment: KvBeta enzyme negative modulators, primary screen, biochemical, NADPH fluorescence (AID 622;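 active = fluorescence slope higher than the sample average by over 3 SD, cut at about -0.22 in these data, passing the limit was not always enough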;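 also: slope of raw intensity against log time taken from 70 to 1610 s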); details: recombinant KvBeta, 4-cyanobenzaldehyde reduction, at 10 µM, stronger effect = higher value
[5] = target: Voltage-gated potassium channel subunit beta-2 (Rattus norvegicus) (UniProt P62483); experiment: KvBeta positive modulators, primary screen, biochemical, NADPH fluorescence (AID 623;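 active = NADPH fluorescence slope more negative than the mean of all samples by about 3 SD, 99.7% confidence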;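 also: fluorescence intensity change per second fitted from 20 to 320 s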); details: Recombinant KvBeta, NADPH fluorescence decrease slope, 10 min; at 10 µM; stronger effect = lower value
[6] = target: Alpha-2C adrenergic receptor (Homo sapiens) (UniProt P18825); experiment: modulators of alpha2C/GIRK thallium flux, primary screen, cell-based, HEK293 alpha2C/GIRK1/2 (AID 624;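 active = fluorescence slope after compound addition differing from the mean of all screened samples at 99.7% confidence, in either direction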;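 also: slope of fluorescence ratio to pre-addition baseline per second over 15 to 24 s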); details: thallium flux BTC fluorescence, at 10 µM, actives lie on both sides
[7] = inhibitors of Sendai virus-induced IRF3 signaling, primary screen, TLR/RLR signaling modifier project, cell-based, Sendai virus stimulus, luciferase, 10K MLSCN set (AID 602276); details: HEK293 RL24 IRF3 luciferase reporter, at 10 µM, stronger effect = higher value;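 also: firefly luciferase from ISG56 promoter only with Renilla not read in this screen; 0% = Sendai virus plus DMSO and 100% = medium plus DMSO without virus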
[8] = inhibitors of poly I:C-induced TLR3 signaling, primary screen, cell-based, poly I:C stimulus, luciferase, 10K MLSCN set (AID 602277;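 active = inhibition of the reporter signal at or above 50%; inactive = inhibition below 50%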); details: HEK293-TLR3 RL24 IRF3 luciferase reporter, at 10 µM, stronger effect = higher value

Chain of Voltage-gated potassium channel subunit beta-2 (Rattus norvegicus) (P62483 whole entry, looked up): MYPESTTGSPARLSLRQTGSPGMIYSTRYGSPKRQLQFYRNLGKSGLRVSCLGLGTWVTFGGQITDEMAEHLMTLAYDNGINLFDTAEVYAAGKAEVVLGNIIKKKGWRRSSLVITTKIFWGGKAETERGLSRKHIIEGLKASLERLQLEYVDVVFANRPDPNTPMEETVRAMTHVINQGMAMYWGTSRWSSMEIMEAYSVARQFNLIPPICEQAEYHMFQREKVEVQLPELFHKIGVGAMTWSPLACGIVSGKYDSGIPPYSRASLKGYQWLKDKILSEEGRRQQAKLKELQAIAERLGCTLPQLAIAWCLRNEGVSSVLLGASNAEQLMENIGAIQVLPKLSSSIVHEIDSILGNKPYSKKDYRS
Chain of Alpha-2C adrenergic receptor (Homo sapiens) (P18825 whole entry, looked up): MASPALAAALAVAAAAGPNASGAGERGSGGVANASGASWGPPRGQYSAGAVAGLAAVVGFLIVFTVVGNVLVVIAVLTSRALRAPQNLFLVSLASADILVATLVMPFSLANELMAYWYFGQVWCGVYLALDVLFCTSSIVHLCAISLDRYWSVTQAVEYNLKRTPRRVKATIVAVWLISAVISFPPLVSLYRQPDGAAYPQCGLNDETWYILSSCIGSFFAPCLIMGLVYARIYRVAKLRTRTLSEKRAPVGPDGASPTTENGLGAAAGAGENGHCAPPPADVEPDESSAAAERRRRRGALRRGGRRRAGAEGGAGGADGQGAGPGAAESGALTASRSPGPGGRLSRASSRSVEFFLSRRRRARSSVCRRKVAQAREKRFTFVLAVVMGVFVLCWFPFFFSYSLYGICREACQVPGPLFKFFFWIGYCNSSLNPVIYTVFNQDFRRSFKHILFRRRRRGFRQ

## CC(CCc1ccco1)NC(=O)Cn1ncc2c1-c1ccccc1OC2 (configuration not stated)
[1]
  cell count: 762
  inhibition: -3.2% (inactive)
[2]
  inhibition of aggregation: -17.9% (inactive)
  nuclei count: 126%
[3]
  inhibition: 0.8% (inactive)
  nuclei count: 120%
[4]
  fluorescence slope: -0.539 (inactive)
[5]
  NADPH fluorescence slope: -1.5e-05 (inactive)
[6]
  slope: 0.00662 (inactive)
[7]
  inhibition: -1.38% (inactive)
[8]
  inhibition: 11.2% (inactive)

## Cn1c(-c2ccc(F)cc2)cnc1SCC(=O)Nc1ccccc1N1CCOCC1
[1]
  cell count: 458
  inhibition: 1.4% (inactive)
[2]
  inhibition of aggregation: 53.7% (active)
  nuclei count: 63.3%
[3]
  inhibition: -76.1% (inactive)
  nuclei count: 90.4%
[4]
  fluorescence slope: -0.31 (inactive)
[5]
  NADPH fluorescence slope: -2.7e-05 (inactive)
[6]
  slope: 0.00572 (inactive)
[7]
  inhibition: -29.2% (inactive)
[8]
  inhibition: -99% (inactive)

## Fc1ccc(-n2c(Cc3ccccc3)nnc2SCc2nc(-c3cccs3)no2)cc1
[1]
  cell count: 466
  inhibition: 2.5% (inactive)
[2]
  inhibition of aggregation: 0.1% (inactive)
  nuclei count: 86.5%
[3]
  inhibition: -52.5% (inactive)
  nuclei count: 108%
[4]
  fluorescence slope: -0.63 (inactive)
[5]
  NADPH fluorescence slope: -4.2e-05 (inactive)
[6]
  slope: 0.00381 (inactive)
[7]
  inhibition: -1.69% (inactive)
[8]
  inhibition: 1.22% (inactive)

## Cc1cccc(-n2ncc3c(NCc4cccnc4)ncnc32)c1
[1]
  cell count: 670
  inhibition: -21.7% (inactive)
[2]
  inhibition of aggregation: 9.2% (inactive)
  nuclei count: 101%
[3]
  inhibition: -18.5% (inactive)
  nuclei count: 119%
[4]
  fluorescence slope: -0.555 (inactive)
[5]
  NADPH fluorescence slope: -3.3e-05 (inactive)
[6]
  slope: 0.00696 (inactive)
[7]
  inhibition: -49.1% (inactive)
[8]
  inhibition: -205% (inactive)

## COc1ccc(-c2ccc(-c3noc(-c4ccccc4OC)n3)c(OC)n2)cc1
[1]
  cell count: 294
  inhibition: 16.9% (inactive)
[2]
  inhibition of aggregation: -30.2% (inactive)
  nuclei count: 86.6%
[3]
  inhibition: -1.9% (inactive)
  nuclei count: 111%
[4]
  fluorescence slope: -0.0455 (inactive)
[5]
  NADPH fluorescence slope: -3.2e-06 (inactive)
[6]
  slope: 0.00463 (inactive)
[7]
  inhibition: -0.193% (inactive)
[8]
  inhibition: -36.2% (inactive)

## CCC1Oc2ccc(C)cc2N(CC(=O)N(Cc2cccnc2)Cc2ccc(C)o2)C1=O (configuration not stated)
[1]
  cell count: 685
  inhibition: -5.5% (inactive)
[2]
  inhibition of aggregation: 13.1% (inactive)
  nuclei count: 93.4%
[3]
  inhibition: -9.6% (inactive)
  nuclei count: 103%
[4]
  fluorescence slope: -0.599 (inactive)
[5]
  NADPH fluorescence slope: -5e-05 (inactive)
[6]
  slope: 0.00383 (inactive)
[7]
  inhibition: 17.7% (inactive)
[8]
  inhibition: 24.3% (inactive)

## CCN(CC)CC(C)CNC(=O)CC(C(=O)N1CCc2ccccc21)n1ccnc1 (configuration not stated)
[1]
  cell count: 604
  inhibition: -10% (inactive)
[2]
  inhibition of aggregation: 10.7% (inactive)
  nuclei count: 98.5%
[3]
  inhibition: -125% (inactive)
  nuclei count: 110%
[4]
  fluorescence slope: -0.464 (inactive)
[5]
  NADPH fluorescence slope: 6.1e-05 (inactive)
[6]
  slope: 0.00462 (inactive)
[7]
  inhibition: 3.93% (inactive)
[8]
  inhibition: 11% (inactive)

## O=C(O)C1C2C=CC3(CN(C4CCCC4)C(=O)C13)O2 (configuration not stated)
[1]
  cell count: 521
  inhibition: -3.4% (inactive)
[2]
  inhibition of aggregation: 24.1% (inactive)
  nuclei count: 69.2%
[3]
  inhibition: -23.3% (inactive)
  nuclei count: 97.3%
[4]
  fluorescence slope: -0.546 (inactive)
[5]
  NADPH fluorescence slope: -1.2e-05 (inactive)
[6]
  slope: 0.00708 (inactive)
[7]
  inhibition: 12.5% (inactive)
[8]
  inhibition: 38% (inactive)

## COc1cccc(Oc2cn[nH]c2-c2ccc(O)cc2O)c1
[1]
  cell count: 361
  inhibition: 10.2% (inactive)
[2]
  inhibition of aggregation: -13.9% (inactive)
  nuclei count: 103%
[3]
  inhibition: -104% (inactive)
  nuclei count: 101%
[4]
  fluorescence slope: -0.453 (inactive)
[5]
  NADPH fluorescence slope: 4.8e-05 (inactive)
[6]
  slope: 0.0038 (inactive)
[7]
  inhibition: -4.4% (inactive)
[8]
  inhibition: 12.8% (inactive)

## CCOC(=O)C1CCN(Cc2ccc(F)c(Br)c2)CC1
[1]
  cell count: 313
  inhibition: 3.4% (inactive)
[2]
  inhibition of aggregation: -23.7% (inactive)
  nuclei count: 110%
[3]
  inhibition: -156% (inactive)
  nuclei count: 140%
[4]
  fluorescence slope: -0.414 (inactive)
[5]
  NADPH fluorescence slope: 2e-06 (inactive)
[6]
  slope: 0.00431 (inactive)
[7]
  inhibition: 9.36% (inactive)
[8]
  inhibition: 20.4% (inactive)

## Cc1nc2ccc(S(=O)(=O)NCC(=O)N3CCc4ccccc4C3)cc2s1
[1]
  cell count: 439
  inhibition: 2.7% (inactive)
[2]
  inhibition of aggregation: 1.5% (inactive)
  nuclei count: 91.2%
[3]
  inhibition: -4.9% (inactive)
  nuclei count: 119%
[4]
  fluorescence slope: -0.563 (inactive)
[5]
  NADPH fluorescence slope: 3.2e-05 (inactive)
[6]
  slope: 0.00627 (inactive)
[7]
  inhibition: -4.3% (inactive)
[8]
  inhibition: -28.9% (inactive)

## CN(C(=O)C1CCCO1)c1nnc(-c2ccncc2)s1 (configuration not stated)
[1]
  cell count: 279
  inhibition: -2.1% (inactive)
[2]
  inhibition of aggregation: 4.6% (inactive)
  nuclei count: 103%
[3]
  inhibition: -10.8% (inactive)
  nuclei count: 103%
[4]
  fluorescence slope: -0.322 (inactive)
[5]
  NADPH fluorescence slope: -4.6e-05 (inactive)
[6]
  slope: 0.00538 (inactive)
[7]
  inhibition: -12% (inactive)
[8]
  inhibition: -17.4% (inactive)
